Test results: the supplement of paper PMC11417369
± gives the standard deviation of the averaged measurements. In all, about 25,000 sequences were measured (“ln(normalized median fluorescence intensity)”: median about 10, highest 2% from about 12 on). What follows is part of a selection rich in the highest values, with near analogues and random picks from the rest.

These sequences were tested on PfAP2-G AP2 domain (GST-tagged) (assay: gcPBM binding intensity (ln(normalized median fluorescence intensity)); higher = stronger DNA binding).
Outline: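 An Agilent 4 × 180k array carrying primer-extended double-stranded 36-bp intergenic genomic probes and negative controls received GST-tagged P. falciparum DNA-binding domains expressed in E. coli, about 25 μg on average, for 1 h. The binding buffer contained 1× PBS, 1% milk, 0.2 mg/ml BSA, 0.5% salmon testes DNA and 0.03% Triton X-100. Binding intensity is the top Masliner-normalised natural-log median intensity across replicate spots of either probe orientation, read after Alexa488 anti-GST antibody staining and a 488 nm scan.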

Sequence	gcPBM binding intensity (ln)
AAGAAAAAACAAACATGTACACATAATTTAGTTTTT [XGTACX_site3121]	11.4 ± 0.89
TTGAAAATGAAAAAATGTACTTAAAAAAAAGGAACA [XGTACX_site8664]	11.2 ± 0.71
ATATATATATATAATGCACACATTATGAATTATGTA [CACACA_site3384]	9.9 ± 0.42
AAAAAAGAACGCATAGTGCATATCTAAAAGATTTTT	9.85 ± 0.014
AACCATAAAAAGTGTACACATATAAAAAATATGGAA [CACACA_site4199]	11.7 ± 1.1
TATAAATATATTTATACACACATTAGTGTATACATG [CACACA_site7397]	10.2 ± 0.11
TATGTTTTTGAATGAGTGCATTAAAATAAAACATTT	10.2 ± 0.27
CATATGCGTCTTGCCTTGCACACTTTTATGAAAAAA [CACACA_site2055]	10.4 ± 0.26
AAGAAAATTAAATTAACACACATAAATATATATATA [CACACA_site1664]	9.85 ± 0.28
GTATATCACACATTTGCATGTTGTCAATAGTTTATC [TGCATGCA_site134]	10.23 ± 0.014
AAAAAAAAAAAAAAAAGTACATATATATATTTATAT [XGTACX_site5893]	11.7 ± 1
TAATTTATAAATAATTGTACATAGTTTATTTAGATT [XGTACX_site4599]	10.9 ± 0.43
ATATATACTATAATAGTGCATTAAAAAAGTAAAAAT	10.2 ± 0.25
TTAGGTATATATAAACGTACTCACAATATCATATAA [XGTACX_site8743]	11.1 ± 0.71
TACACAAACAGACACACACACACACGCGCACAAAAA [CACACA_site7192]	10.6 ± 0.38
TATTTTTTTTTTTAATGTACAAACAAATTATGTTGG [XGTACX_site2873]	10.8 ± 0.57
AAAGAAAAAAAAAAAAGTACATAAATATAAAAAGAA [XGTACX_site6753]	11.5 ± 0.89
TATGTTAAAAAAAAATGTACATATGTTTTTGTTAAA [XGTACX_site4754]	11.2 ± 0.86
ACATATTAATTATAAAGTACATATATATATATATAT [XGTACX_site4540]	11.3 ± 0.79
TCATATTTCCATAGGAGTACATAAAAAAAATAATAT [XGTACX_site7601]	11.7 ± 1.2
TATATTTATATAATATGTACATATTTTTTAATATTT [XGTACX_site3834]	11.2 ± 0.72
ATAAGCTCATGCAGGTGTACACAAAAAGAAAAAAAA [XGTACX_site2433]	11.6 ± 0.81

Sequence	gcPBM binding intensity (ln)
ATATATATCGGACACACACACATGTTTTAAAACTAT [CACACA_site4218]	10.9 ± 0.64
TTTTAATGTACCAGTGTGCACCTTGCGTACATATTA [GTGCAC_site9957]	11.6 ± 0.97
TTAACATAAATTGTGTCATTTTTTTTTTTTTTTTTA [CACACA_negctrl_site1221]	9.725 ± 0.021
TTCCATGTAGGACATGCATGCAGTTTTTAAAATATT [TGCATGCA_site481]	11 ± 0.69
TCCTTACCTATTAAAGCATGCTCGAATATATATTTT [TGCATGCA_site53]	9.81 ± 0.18
GGGGGCTTTTATAAAAGTACAAAATGAATAAAAATT [XGTACX_site2393]	11.4 ± 0.97
AATAAATATTCATTTTGTACATATTTTTCGTATATG [XGTACX_site6104]	10.9 ± 0.57
CATATAAAAATGTGCACACACACACCCATATATATT [CACACA_site1526]	10.4 ± 0.41
TATGTTCCGAAGGTTGTACACACATAGAAATATACA [CACACA_site9285]	11.6 ± 0.8
AGTAGATATAAAAGGAGTACACATATATATATAAAT [XGTACX_site4375]	11.6 ± 1
CACACCACCAACAAAAGTACATACATATATATATAT [XGTACX_site5781]	11.3 ± 0.82
AATGATTTTGATTAACGTACGTACAAATATATATAT [XGTACX_site6604]	11.5 ± 0.82
AAAAAAAAAAGACACACACACACACGGAGATATATA [CACACA_site6216]	10.1 ± 0.22
GTATATATATATAAAAGTACATGTTATGAAAAAAAA [XGTACX_site5410]	11.3 ± 0.81
CATAAATACTATATATGTACGTAATTTTTAAAACAT [XGTACX_site7710]	11.6 ± 0.83
TTAATATTTTGATGTGTACACATTAAAATAGTTTTA [CACACA_site5712]	11.8 ± 0.89
TATATATAATATAGTGCATGTAAAAAATAAACCATG [TGCATGCA_site932]	10.2 ± 0.16
AACATACAGAAACACACACACACACCCACACCCACA [CACACA_site493]	10.4 ± 0.31
CACCCACACCAACACACACACATATATAATATATAT [CACACA_site595]	10.3 ± 0.33
TATATTTATACAATATGTACATATTATATATATATA [XGTACX_site3098]	11 ± 0.59
GAAAAAAATGAAATTAGTACTTATCTTAAATTTTTA [XGTACX_site1018]	10.8 ± 0.47
GATAACAATATGTGTACACATTTATATCTCCACATA [CACACA_site5442]	11.7 ± 0.83
